Assay outcomes deposited in PubChem by University of Kansas High Throughput Screening Laboratory.
Pf apPOL block: Pf-apPOL DNA polymerase inhibition | Recombinant Pf-apPOL, molecular beacon fluorescence, 1.5 h | inhibition, % at 10 µM | 0.25% of 210,000 active
mHTT CaM bind: disrupts binding of mutant huntingtin to calmodulin; AlphaScreen His-mHTT/GST-CaM binding, luminescence; 3.6% of 190,000 active; P42858; inhibition, % at 15 µM;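 further: 0% = both proteins with DMSO and 100% = one protein alone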
Numbers without * were called inactive; . = no result given. Many of the other results were omitted from the sample, so hits are more common in it than they were. No stated cut-off is given here; in the data, active means inhibition above about 50%; inactive means the rest.

SMILES	Pf apPOL block	mHTT CaM bind
O=C1Nc2ccc(Br)cc2/C1=C/c1ccc([N+](=O)[O-])o1	-7.1	71.0*
COc1ccc(O)c(-c2cnc(=S)[nH]c2-c2cc(OC)ccc2OC)c1	.	29.7
COc1ccc(OC)c(NC(=O)c2c(NCc3cccnc3)sc3c2CCCC3)c1	-16.5	69.0*
Cc1cccc(C(=O)Nc2ccc(I)cc2C(=O)N2CCCC2)c1	-0.6	-3.0
O=C(/C=C/c1ccccc1Cl)Nc1ncc(S(=O)(=O)c2ccc([N+](=O)[O-])cc2)s1	-2.3	37.0
COc1ccc(C(NC(=O)CCc2ccccc2)c2ccc3cccnc3c2O)cc1 (centres undefined)	10.4	100.0*
COC(=O)c1sccc1NN=C(C#N)S(=O)(=O)c1cccs1	-14.7	.
CCN1CCN(Cc2c(O)ccc3c2OC(=Cc2c[nH]c4ccccc24)C3=O)CC1	-5.9	54.0*
COc1ccc(C=C2Oc3c(ccc(OC(C)=O)c3C)C2=O)cc1	-0.4	3.5
CC(C)CN1CCN(C(=O)C2CCCN(c3cnn(Cc4ccccc4)c(=O)c3)C2)CC1 (centres undefined)	-3.8	12.2
O=C(CC1Sc2ccccc2NC1=O)NNC(=O)c1cc(C(F)(F)F)cc(C(F)(F)F)c1 (centres undefined)	58.4*	.
O=C(Cc1ccccc1)Nc1ccc(Br)cn1	-5.6	-7.6
Cc1ccc(C2C3CN(Cc4ccccc4)CC=C3C(C(=O)O)=C(N)C2(C#N)C#N)o1 (centres undefined)	1.2	52.0*
O=C(c1ccc(F)c(F)c1)N1CCCN(Cc2nc3ccc(Cl)cc3o2)CC1	-7.2	60.1*
CCc1cccc(NC(=O)C2CCCN(C(=O)c3cccc(C)c3)C2)c1 (centres undefined)	6.4	28.1
CCOc1ccc(-n2nc(C(=O)Nc3cnc4ccccc4c3)c3ccccc3c2=O)cc1	3.7	-7.0
COc1cc(/C=C(\C#N)c2nn(-c3ccccc3)c(N)c2C#N)cc(OC)c1OC	-8.5	49.4
O=C1OC(c2ccc(Cl)cc2Cl)=N/C1=C\c1ccc([N+](=O)[O-])o1	0.0	14.0
O=C(NCc1ccc2[nH]c3c(c2c1)CCCC3)C12CC3CC(CC(C3)C1)C2	-6.1	98.2*
O=S(=O)(Nc1ccc(F)cc1)c1ccccc1	-10.6	-9.6
CC(=O)C1=C(C)NC(SCc2ccccc2)=C(C#N)C1c1ccccc1 (centres undefined)	1.1	-19.8
O=C(Nc1ccccc1Cl)c1ncn[nH]1	-3.2	25.5
Cc1cc(-c2ccc(C)c(S(=O)(=O)N3CCC(N4CCCCC4)CC3)c2)on1	-1.6	-10.3
CCOc1ccc(C(=O)N2CCc3c(c(C(=O)NCc4ccccc4)nn3C)C2)cc1	-11.3	-16.8
Cc1ccc(CNC(=O)c2c[nH]n3c(=O)c(Cc4ccc(Cl)cc4)c(C)nc23)cc1	-4.0	96.0*
SMILES	Pf apPOL block	mHTT CaM bind
O=C(Nc1cnc(N2CCOCC2)nc1)c1ccc(Br)cc1	-8.1	-2.8
OCCOC1CCCc2oc(-c3ccccc3)c(C#CC3(O)CCCCC3)c21 (centres undefined)	-8.0	29.6
CCN1CCN(C2CCN(C(=O)c3ccc(NC(C)=O)cc3)CC2)C1=O	-4.5	-24.4
O=[N+]([O-])c1cc2c(cc1CNc1ccc3c(c1)CCC3)OCO2	-6.9	80.9*
COc1ccc(NC(=O)C[C@H]2C(=O)N(Cc3cccnc3)C[C@@H]2Cc2ccccc2)cc1	-5.4	18.3
CCCC(=O)Nc1ccc(NC(=O)COc2ccc(Cl)cc2Cl)cc1	6.0	8.6
CC(C)N(C)C(=O)CCc1nnc(-c2ccc(C(F)(F)F)cc2)[nH]c1=O	-4.1	24.2
Cc1cccc(OCc2noc(-c3ccccc3)n2)c1	-1.9	-16.8
Cc1c(C(=O)NC2CCCCC2)oc2ccc(S(=O)(=O)N(C)C3CCCCC3)cc12	1.9	-3.0
CC(=O)N1c2ccccc2NC2=C(C(=O)CC(C)(C)C2)C1CC1CC=C(C)C1(C)C (centres undefined)	-0.4	31.0
O=C(/C=C/c1ccc(Cl)cc1Cl)Nc1cc2ccccc2oc1=O	2.9	-7.0
CCC(=O)N1CCN(c2nc(C)nc(C)c2Cc2c(F)cccc2Cl)CC1	-4.5	10.3
O=C(Cc1cccc(F)c1)N1CCCC(c2ccnc(Nc3ccccc3)n2)C1 (centres undefined)	0.4	90.4*
COc1ccccc1C(NC(=O)C1CCCCC1)c1cc([N+](=O)[O-])c2cccnc2c1O (centres undefined)	-5.0	54.0*
CC(C)C(=O)NC(c1cccs1)c1cc([N+](=O)[O-])c2cccnc2c1O (centres undefined)	-4.7	100.0*
Cc1ccc(C2CC(c3ccccc3Cl)Nc3nc(N)nn32)cc1 (centres undefined)	-2.7	66.6*
Cc1ccc2ncn(C3CCN(S(=O)(=O)c4ccc(F)cc4)CC3)c(=O)c2c1	-0.3	-1.0
CCn1cnc2ccc(-c3noc(COc4cccc(C)c4)n3)cc21	-1.3	-8.2
Cc1cccc(C2CC(c3ccc(Br)s3)Nc3nnnn32)c1 (centres undefined)	2.1	0.3
CC(=O)NC(=O)C(C#N)=CN1CCN(Cc2ccccc2)CC1	2.1	.
O=C(CSc1nnc(COc2ccccc2)n1-c1ccccc1)NC1CCCCC1	-8.7	5.6
COc1ccc(Nc2ccc(OC)cc2)cc1	-6.1	90.1*
Cc1ccc(N2NC(=O)/C(=C\c3cccc([N+](=O)[O-])c3)C2=O)cc1Cl	0.1	77.0*
CSc1ccc(NC(=O)c2ccc(S(=O)(=O)N3CCCCC3)cc2)nn1	-3.9	-17.7
CCOc1ccc(NC(=O)c2cc(S(=O)(=O)N3CCc4ccccc4C3)ccc2F)cc1	-4.3	-3.0
SMILES	Pf apPOL block	mHTT CaM bind
O=C(Nc1ccc2c(c1)CCCN2C(=O)C1CC1)c1cc(Br)ccc1Cl	-4.2	-7.8
CC1(C(=O)NCc2ccc(F)cc2)CCCN(C(=O)CSc2ccccc2)C1 (centres undefined)	-1.0	10.9
COc1ccccc1NC(=O)C1=C(C)Nc2nc3ccccc3n2C1c1ccc(Cl)cc1 (centres undefined)	-0.5	51.0*
Cc1ccc(NC(=O)N2CCC3(CC2)NC(=O)c2cc(F)ccc2N3C)cc1C	-3.4	3.1
O=C1CCCC2=C1C(c1cccnc1)Nc1ccc(C(=O)c3ccccc3)cc1N2 (centres undefined)	-1.5	9.9
COc1ccc(C(C)NC(=O)CN(c2ccc([N+](=O)[O-])cc2)S(=O)(=O)c2ccccc2)cc1 (centres undefined)	0.9	13.1
CCc1onc(C)c1C1CCCN1Cc1ccccc1O (centres undefined)	1.1	-12.9
O=C(c1ccccc1)N1CCCC2(C1)Nc1ccccc1NC2=NC1CCCC1 (centres undefined)	2.3	31.8
CCOC(CNC(=O)c1cnn2c(C)c(Cc3c(F)cccc3Cl)c(C)nc12)OCC	-12.8	17.0
COc1ccc(S(=O)(=O)Nc2sc3c(c2C(N)=O)CCCC3)cc1	-5.3	5.7
Cc1ccc(S(=O)(=O)N2CCN(c3ccc(C)c(F)c3)C(=O)C2C)cc1 (centres undefined)	-3.0	-0.5
COc1cccc(N2CC(C(=O)NCC(C)(O)c3ccco3)CC2=O)c1 (centres undefined)	-0.1	-7.8
COc1ccccc1NC(=O)c1c(NCc2ccccn2)sc2c1CCCCC2	-16.9	73.0*
CC1=CC(=NS(=O)(=O)c2ccc([N+](=O)[O-])cc2)C=C(C)C1=O	1.2	67.0*
CN(C)c1cccc(C(=O)N2CCC(CCOCc3ccc(F)cc3)CC2)c1	-4.7	60.0*
Clc1ccc(OCCn2nnc3ccccc32)cc1	-2.7	-10.8
CCN(C(=O)c1cccc(Cl)c1)C1C2CC3CC(C2)CC1C3 (centres undefined)	-6.0	-35.3
Cc1ccc(NC(=O)c2ccc(NCc3ccccc3)c([N+](=O)[O-])c2)cc1	-8.4	3.7
O=C(NCc1ccc(N2CCCC2)cc1)c1ccc(N2CCNC(c3ccccc3)C2)nc1 (centres undefined)	0.2	79.4*
Cc1cccc(-n2nc3c(c2NC(=O)c2ccco2)CSC3)c1C	-6.6	60.0*
